The text below walks through data of PubChem BioAssay (Tox21).

Inconclusive results are not listed. Activity calls are given as the source filed them. Calls follow the shape of the dose curve; as a rule, active = well fitted cell-killing curve with a large enough effect in the repeat runs; inconclusive = weak or mixed curves; inactive = flat fitted curve, though single readings scatter.
% is scaled to controls: 0 for no effect and ±100 for the full control effect; potency is read from the fitted curve at half-maximal effect.

The nature of the experiment: qHTS assay to identify small molecule antagonists of the estrogen related receptor (ERR) signaling pathway from Tox21 library - cell viability counter screen (AID 1224834). Also: nearly all actives have a fitted effect of over 30% in size. As to conditions: ERR reporter cells viability, CellTiter-Fluor, 17.5 h; series mostly up to 92.4 µM; viability change, negative = cytotoxic: at the top concentration. From the text: National Center for Advancing Translational Sciences [NCATS]
NIH Chemical Genomics Center [NCGC]
U.S. Environmental Protection Agency [EPA]
National Institutes of Environmental Health Sciences [NIEHS]
National Toxicology Program [NTP]
U.S. Food and Drug Administration [FDA]
Estrogen related receptors (ERRs), the first orphan nuclear receptors discovered, play an important role in the control of cellular energy metabolism. ERRs are required for high-energy production in response to the environmental challenges. ERR-alpha was also identified as an adverse marker for breast cancer progression; ERR-alpha-positive tumors have a poor prognosis. To screen and to identify environmental compounds that perturb the ERR signaling pathways could provide valuable information for potential therapeutic or preventive measures in the treatment of metabolic disease. To differentiate true ERR antagonists or agonist from cytotoxic substances, the assay is multiplexed with cell viability assay.
Tox21 Assay Protocol Summary:
The ERR cells were dispensed at 2,000 cells/5 ul/well in 1536-well white plates using a Multidrop dispenser. After the assay plates were incubated at a 37 C/5% CO2 incubator for 6 hours, 23 nL of compounds dissolved in DMSO, positive and negative controls or DMSO only was transferred to the assay plate by a pin tool. The plates were incubated at 37 C for 17.5 hours. 1 ul/well of CellTiter-Fluor reagent was added into the assay plates using a Flying Reagent Dispenser. After 30-minute incubation at 37 C/5% CO2, the fluorescence intensity in the plates was measured using a ViewLux plate reader.
(In general: In qHTS, concentration-response curves come from the screen itself.)
Regarding `CC1CCCNC1` (stereo not given), the “viability change, negative = cytotoxic” value was -5.24% (inactive). Take `CCOC(=O)COc1ccc(C)cc1`: the “viability change, negative = cytotoxic” value was 3.86% (inactive).

As to `CCCCN(C)C`, the “viability change, negative = cytotoxic” value was 1.59% (inactive). Same read-out and setting: next, `COc1cccc(OC)c1O`: 1.18% (inactive). In the case of `CCC(C)c1cc([N+](=O)[O-])cc([N+](=O)[O-])c1OC(=O)OC(C)C` (stereo not given), the Potency was 24.3 µM (active). Take `C=CC(=O)OCCOCC(CC)(COCCOC(=O)C=C)COCCOC(=O)C=C`: the Potency is 16 µM (active). Consider `CCOC(=O)[C@@](C)(N)Cc1ccc(O)c(O)c1`, for which the “viability change, negative = cytotoxic” value was 6.38% [at 42.5 µM] (inactive).

With `O=C1C=CC(=O)N1c1ccccc1`, the Potency was 43.3 µM (active).

In the case of `COc1cccc(O)c1`, the “viability change, negative = cytotoxic” value was -0.306% (inactive).

Turning to `CO[Si](CCC1CCC2OC2C1)(OC)OC` (stereo not given), the “viability change, negative = cytotoxic” value is 1.64% (inactive). On the same count and under the same terms, next, `Cc1ccc(O)cn1`: 0.209% (inactive); `COc1nccnc1CC(C)C`: -0.606% (inactive). On the same count and under the same terms, next, `NC(=O)c1ccccc1N`: -6.69% (inactive); `c1cc[nH]c1`: 0.835% (inactive); `C=CC(=C)CCC=C(C)C`: -1.08% (inactive). Same read-out and setting: next, `O=C=NCc1cccc(CN=C=O)c1`: 0.396% [at 19 µM] (inactive). Consider `CC(=O)OC1CCCCC1`, for which the “viability change, negative = cytotoxic” value was 3.97% (inactive). On the same count and under the same terms, next, `CCc1c(C(=O)O)c(=O)cnn1-c1ccc(Cl)cc1`: 4.76% (inactive). In the case of `CCCCOCC`, the “viability change, negative = cytotoxic” value is 0.493% (inactive). On the same count and under the same terms, next, `O=C1OC(=O)c2cccc3cccc1c23`: -4.2% (inactive). As for `CCCCCCOc1cc(C)c(O)c(C)c1C`, the Potency was 61.9 µM (active).

As to `CCOC(=O)CC(C)O` (stereo not given), the “viability change, negative = cytotoxic” value was -3.82% (inactive). On the same count and under the same terms, next, `S=P(N1CC1)(N1CC1)N1CC1`: 1.04% (inactive); `Clc1cccnc1`: 7.04% (inactive); `C#CC(O)CCC` (stereo not given): 2.85% (inactive).

`O=C1NCCN1CCN1CCC(c2cn(-c3ccc(F)cc3)c3ccc(Cl)cc23)CC1`: the Potency is 26.6 µM (active). With `CCC(=O)OCCc1ccccc1`, the “viability change, negative = cytotoxic” value was -1.71% (inactive).

With `C=C(C)CCCC`, the “viability change, negative = cytotoxic” value is 0.584% (inactive). Still for that read-out and setting: next, `CCCCOC(=O)C(C)CC` (stereo not given): 3.47% (inactive); `CCCCCCCCCCCCCCCCCO`: 0.981% [at 19 µM] (inactive).

With `CC1(C)COCN1`, the “viability change, negative = cytotoxic” value is 0.946% (inactive). Consider `CCN(CC)CCOc1ccc(C(O)(Cc2ccc(Cl)cc2)c2ccc(C)cc2)cc1` (stereo not given), for which the Potency is 33.5 µM (active).

As to `N#CSCSc1nc2ccccc2s1`, the Potency was 61.1 µM (active). With `CC(C)(C)C1=CC(=O)C=C(C(C)(C)C)C1=O`, the “viability change, negative = cytotoxic” value was 1.26% (inactive).

On to `CN(C)CCCN1c2ccccc2Sc2ccc(C(F)(F)F)cc21`, for which the Potency is 29.8 µM (active). As for `Clc1nc2ccccc2s1`, the “viability change, negative = cytotoxic” value was 2.37% (inactive). On the same count and under the same terms, next, `OCCN1CN(CCO)CN(CCO)C1`: -0.604% (inactive). Take `C/C=C/C(=O)Oc1c(CCCCCC(C)C)cc([N+](=O)[O-])cc1[N+](=O)[O-]`: the Potency was 24.3 µM (active). Turning to `CCOCN(C(=O)CS(=O)(=O)O)c1c(C)cccc1CC`, the “viability change, negative = cytotoxic” value is 0.575% (inactive). On the same count and under the same terms, next, `CO[Si](CCCNCCNCCN)(OC)OC`: 0.219% (inactive).
